{"source": "ChEMBL document CHEMBL1157539", "about": "“Thousands of chemical starting points for antimalarial lead identification” (Nature, 2010)"}
{"system": "Plasmodium falciparum", "test": "GSK_TCMDC: Inhibition of Plasmodium falciparum Dd2 in whole red blood cells, using parasite LDH activity as an index of growth. Test compounds present at 2uM", "assay_type": "functional", "units": {"Inhibition": "%"}}
{"smiles": "Cl.N#Cc1ccc2c(c1)CCN(CCC1CCC(NC(=O)/C=C/c3ccc(F)c4ccccc34)CC1)CC2", "note": "(stereo not drawn)", "Inhibition": 19}
{"smiles": "CN1CCC(C(=O)Nc2cccc(-c3ccc(-c4nc5ccccc5[nH]4)cc3)c2)CC1", "Inhibition": 15}
{"smiles": "CCCCCC(C)N/C(=N/c1ccccc1Br)Nc1ccc([N+](=O)[O-])cc1O", "note": "(stereo not drawn)", "Inhibition": 98}
{"smiles": "NC1CCN(CCNCc2cccc(-c3ccc(-c4nc5cc(C(F)(F)F)ccc5[nH]4)cc3)c2)C1.O=C(O)C(F)(F)F", "note": "(stereo not drawn)", "Inhibition": 75}
{"smiles": "O=C(O)C(F)(F)F.c1ccc(CN2CCC(NCc3ccccc3-c3ccc(CNCc4ccc5c(c4)OCO5)cc3)CC2)cc1", "Inhibition": 49}
{"smiles": "COc1ccc(C(=O)NC2CCN(c3ccnc4cc(Cl)ccc34)C2)cc1.O=C(O)C(F)(F)F", "note": "(stereo not drawn)", "Inhibition": 100}
{"smiles": "CC(C)N1CCC(N(Cc2ccc(-c3ccc(C(F)(F)F)cc3)cc2)C(=O)Cn2c(CCc3cccc(F)c3F)nc(=O)c3cccnc32)CC1.O=C(O)C(O)C(O)C(=O)O", "Inhibition": 80}
{"smiles": "COc1ccc(CNC2CCCC2)cc1-c1ccc(S(=O)(=O)NCCN2CCCC2)s1.O=C(O)C(F)(F)F", "Inhibition": 17}
{"smiles": "N#Cc1ccc2[nH]cc(C(=O)CCCCCN(Cc3ccccc3)Cc3ccccc3)c2c1", "Inhibition": 97}
{"smiles": "COc1ccc(-c2cccc(NC(=O)c3cccc(C#N)c3)c2)cc1CN1CCC(O)CC1.O=C(O)C(F)(F)F", "Inhibition": 13}
{"smiles": "COc1ccc2nc3cc(Cl)ccc3c(NCc3ccccc3)c2c1.Cl", "Inhibition": 50}
{"smiles": "Cc1ccc(CNC(=O)[C@H](CC(C)C)Nc2cc(C)nc(Nc3ccccc3)n2)cc1.O=C(O)C(F)(F)F", "Inhibition": 19}
{"smiles": "CCn1c(-c2nonc2N)nc2c(-c3cc4ccccc4s3)ncc(C(=O)N3CCC(N)C3)c21.O=C(O)C(F)(F)F", "note": "(stereo not drawn)", "Inhibition": 66}
{"system": "HepG2", "test": "GSK_TCMDC: Percent inhibition of human HepG2 cell line. Test compounds present at 10uM.", "assay_type": "functional", "units": {"Inhibition": "%"}}
{"smiles": "O=C(N[C@@H](Cc1ccccc1)CN1CCC(Oc2ccc(F)cc2)CC1)c1ccc(OCCCN2CCCCC2)cc1.O=C(O)C(F)(F)F", "Inhibition": 38}
{"smiles": "COc1cc(OC)c2c(C)cc(NCCCN3CCOCC3)nc2c1", "Inhibition": 6}
{"smiles": "CN(C)CCCN(C)C(=O)c1cc2cc(-c3ccccc3)ccc2n1S(=O)(=O)c1ccccc1.Cl", "Inhibition": 29}
{"smiles": "O=C(NCCc1cccc(F)c1)c1cc(Br)cc(N2CCN(c3ccncc3)CC2)c1.O=C(O)C(F)(F)F", "Inhibition": 34}
{"smiles": "Cc1cccc2nc(-c3ccc(-c4cccc(NC(=O)C(C)CN(C)C)c4)cc3)[nH]c12", "note": "(stereo not drawn)", "Inhibition": 20}
{"smiles": "COc1ccc(CCNC(C)Cc2ccc(C(=O)Nc3ccc(CC(C)NCCc4cccc(Cl)c4)cc3)cc2)cc1", "note": "(stereo not drawn)", "Inhibition": 99}
{"smiles": "CCCC(C)Nc1nc(C)cc(N[C@@H](CC(C)C)C(=O)Nc2ccc(OC)cc2)n1.O=C(O)C(F)(F)F", "note": "(stereo partly drawn)", "Inhibition": 18}
{"smiles": "CCCCc1cc(N2CCC(NC(C)=O)C2)nc(Nc2ccc(C)cc2)n1", "note": "(stereo not drawn)", "Inhibition": 2}
{"smiles": "CC1(C)N=C(N)N=C(N)N1OCCCCON1C(N)=NC(N)=NC1(C)C", "Inhibition": 54}
{"smiles": "CN(C)c1nc(NCc2ccccc2)nc(N/N=C/c2cc([N+](=O)[O-])ccc2O)n1", "Inhibition": 48}
{"smiles": "CCC(N)(C#Cc1ccc(-c2c(C)[nH]c(C)c(Br)c2=O)cc1)CC", "Inhibition": 0}
{"smiles": "O=C(Nc1cc(F)cc(F)c1)N1CCOC(CCN2CCC3(CCc4ccccc43)CC2)(c2ccc(Cl)c(Cl)c2)C1", "note": "(stereo not drawn)", "Inhibition": 32}
{"smiles": "Fc1ccc(-c2nc(NCc3cccc(C(F)(F)F)c3)nn2-c2cccc(C(F)(F)F)c2)cc1C(F)(F)F", "Inhibition": 2}
{"smiles": "O=C(O)C(F)(F)F.c1cc(-c2ccc(CN3CCCC3)cc2)cc(-c2nc3ccccc3[nH]2)c1", "Inhibition": 25}
{"smiles": "O=C(Nc1cccc([N+](=O)[O-])c1)Nc1ccc(Cl)c(C(F)(F)F)c1", "Inhibition": 15}
{"smiles": "CC(C)C[C@@H]1C(=O)N[C@H](C2Cc3ccccc3C2)C(=O)N1[C@@H](C(=O)O)c1ccc(F)cc1F", "Inhibition": 10}
{"smiles": "O=C(NC(=O)c1ccccc1)NC1CCN(c2ccnc3cc(Cl)ccc23)C1.O=C(O)C(F)(F)F", "note": "(stereo not drawn)", "Inhibition": 32}
{"smiles": "CCN(CC)CCCCOc1ccc2c(c1)C(=O)c1cc(OCCCCN(CC)CC)ccc1-2.Cl", "Inhibition": 24}
{"smiles": "Cc1cc(CNCC(CCNc2cc(=O)c3ccccc3[nH]2)NCc2cc(Br)cc(Br)c2)oc1C", "note": "(stereo not drawn)", "Inhibition": 4}
{"smiles": "Br.CCc1c(CCNCCCCCCNCCc2ccc(Br)cc2)ccc(O)c1O", "Inhibition": 11}
{"smiles": "CCCCCCCc1ccc(-c2c(C)[nH]c(C)c(Cl)c2=O)cn1", "Inhibition": 0}
{"smiles": "COc1ccc2nc3cc(Cl)ccc3c(Nc3ccc(O)c(CN4CC5CCC(CC5)C4)c3)c2c1.Cl", "Inhibition": 17}
{"smiles": "Cc1cc2cc(/C=C/C(=O)NC3CCC(CCN4CCc5ccc(C#N)cc5CC4)CC3)ccc2[nH]1.Cl", "note": "(stereo not drawn)", "Inhibition": 6}
{"smiles": "O=C(Nc1ccc(-c2ccccc2)cc1)Nc1cccc(OCCN2CCCC2)c1.O=C(O)C(F)(F)F", "Inhibition": 11}
{"smiles": "O=C(NCCCCCCNCc1ccc(-c2ccccc2)cc1)Nc1ccc(Cl)c(Cl)c1", "Inhibition": 14}
{"smiles": "CCC(COCc1ccc(Cl)cc1)N(C)CCN(C)C(CC)COCc1ccc(Cl)cc1.Cl", "note": "(stereo not drawn)", "Inhibition": 89}
{"smiles": "CCN(CC)CC#Cc1ccc2[nH]c(C)c(Cl)c(=O)c2c1", "Inhibition": 11}
{"smiles": "Cl.N#Cc1ccc2c(c1)CCN(CCC1CCC(NC(=O)/C=C/c3ccc(F)c4ccccc34)CC1)CC2", "note": "(stereo not drawn)", "Inhibition": 29}
{"smiles": "CN1CCC(C(=O)Nc2cccc(-c3ccc(-c4nc5ccccc5[nH]4)cc3)c2)CC1", "Inhibition": 7}
{"smiles": "CCCCCC(C)N/C(=N/c1ccccc1Br)Nc1ccc([N+](=O)[O-])cc1O", "note": "(stereo not drawn)", "Inhibition": 0}
{"smiles": "NC1CCN(CCNCc2cccc(-c3ccc(-c4nc5cc(C(F)(F)F)ccc5[nH]4)cc3)c2)C1.O=C(O)C(F)(F)F", "note": "(stereo not drawn)", "Inhibition": 19}
{"smiles": "O=C(O)C(F)(F)F.c1ccc(CN2CCC(NCc3ccccc3-c3ccc(CNCc4ccc5c(c4)OCO5)cc3)CC2)cc1", "Inhibition": 26}
{"smiles": "COc1ccc(C(=O)NC2CCN(c3ccnc4cc(Cl)ccc34)C2)cc1.O=C(O)C(F)(F)F", "note": "(stereo not drawn)", "Inhibition": 31}
{"smiles": "CC(C)N1CCC(N(Cc2ccc(-c3ccc(C(F)(F)F)cc3)cc2)C(=O)Cn2c(CCc3cccc(F)c3F)nc(=O)c3cccnc32)CC1.O=C(O)C(O)C(O)C(=O)O", "Inhibition": 100}
{"smiles": "COc1ccc(CNC2CCCC2)cc1-c1ccc(S(=O)(=O)NCCN2CCCC2)s1.O=C(O)C(F)(F)F", "Inhibition": 17}
{"smiles": "N#Cc1ccc2[nH]cc(C(=O)CCCCCN(Cc3ccccc3)Cc3ccccc3)c2c1", "Inhibition": 10}
{"smiles": "COc1ccc(-c2cccc(NC(=O)c3cccc(C#N)c3)c2)cc1CN1CCC(O)CC1.O=C(O)C(F)(F)F", "Inhibition": 30}
{"smiles": "COc1ccc2nc3cc(Cl)ccc3c(NCc3ccccc3)c2c1.Cl", "Inhibition": 8}
{"smiles": "Cc1ccc(CNC(=O)[C@H](CC(C)C)Nc2cc(C)nc(Nc3ccccc3)n2)cc1.O=C(O)C(F)(F)F", "Inhibition": 12}
{"smiles": "CCn1c(-c2nonc2N)nc2c(-c3cc4ccccc4s3)ncc(C(=O)N3CCC(N)C3)c21.O=C(O)C(F)(F)F", "note": "(stereo not drawn)", "Inhibition": 99}
